Screening data (PubChem BioAssay)
HPGD block: blocks human HPGD enzyme activity; P15428; purified HPGD, NADH fluorescence kinetic, PGE2 substrate; Potency, µM, without a hit: top-dose activity change, negative = inhibition, actives largely listed as inhibitors; hit rate 4.3% among 150,000; further: potency means the concentration at half of the fitted maximal effect
Target sequence (P15428 whole entry, looked up): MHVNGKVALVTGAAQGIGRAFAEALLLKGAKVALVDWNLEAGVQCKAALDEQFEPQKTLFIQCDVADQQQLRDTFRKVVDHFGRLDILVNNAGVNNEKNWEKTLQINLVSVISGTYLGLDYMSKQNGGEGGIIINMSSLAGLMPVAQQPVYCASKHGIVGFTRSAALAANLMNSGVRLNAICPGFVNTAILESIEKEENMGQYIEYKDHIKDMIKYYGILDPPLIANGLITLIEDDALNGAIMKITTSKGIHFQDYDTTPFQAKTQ
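20 nM HPGD preincubated 15 min at room temperature with compound in 50 mM Tris-HCl pH 8, 0.01% Tween 20. Started with 1 mM NAD+ and 30 uM prostaglandin E2; NADH fluorescence (360/450 nm) read 5 times over 30-s intervals, last minus first.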
ALDH1A1 block: ALDH1A1 (human) enzyme inhibition; P00352; Purified ALDH1A1, NADH fluorescence, propionaldehyde substrate; Potency, µM (titrated, usually from 75.3 µM), inactives show top-dose activity, negative = inhibition, most hits filed as inhibitors; hit rate 7.3% among 220,000; AID 1030;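 further: potency means the concentration at half of the fitted maximal effect; plate controls were no enzyme wells and a reference inhibitor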
PNC assembly inh: inhibitors of perinucleolar compartment assembly; hit rate 3.1% among 140,000; AID 2417; activity change (PNC), negative = inhibition, % at 10 µM; PC3M PTB-GFP, PNC prevalence imaging, 16 h; active compounds read low;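 active means readout at or below -70, meaning at least 70% loss of cells showing the perinucleolar compartment, a nuclear body marking cancer cells; inconclusive means readout between -30 and a set limit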;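 further: plate controls were DMSO wells for no effect and camptothecin positive control wells for full effect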
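PC3M cells stably expressing PTB-GFP, 750–1000 cells/well, treated 16 h at 37 °C with compound (23 nl of library stock), in duplicate. After paraformaldehyde fixation and Hoechst stain, imaged at 20x; PNC prevalence scored by image analysis.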
Numbers without * were called inactive; ? = inconclusive; nt = not tested or not shown; ! = a repeat was not active; [ ] = dose if it differs, or a comment. In the library only some 11% were active in any assay of this set; here they are far more common. Unless noted, the call rests on the fitted dose curve; in most records, active means well fitted inhibition curve with a large enough effect (not every such curve was filed as active); inconclusive means small, poorly fitted or top-dose-only effect, or another doubt; inactive means no such curve, though single readings can be large or run the other way. Unless noted, on the % scale 0 is the no-effect control and ±100 the full control effect.

SMILES	HPGD block	ALDH1A1 block	PNC assembly inh
N=C1C(c2ccccc2)=C(O)CN1CCO	nt	7%	nt
Cc1cc(N2CCCC2=O)c(N)cc1N	-9%	6%	-4
CCCCSc1nc2c(c(=O)[nH]1)CCC2	28µM*	-12%	35
COc1ccc(C(C)=O)cc1COc1ccccc1[N+](=O)[O-]	nt	3.2µM*	nt
Cc1cc(NC(=O)CSc2ccc3c(c2)OCCO3)no1	-15%	?	48
COC(=O)c1cc(NC(=O)CC2NC3CCCCC3NC2=O)cc(C(=O)OC)c1 (stereo not drawn)	-7%	?	7
NC(=O)[C@@H]1CCCNC1	-6%	5%[13.5 µM]	nt
Cc1ccc(-n2c(=S)[nH]c3nc4c(cc3c2=O)COC(C)(C)C4)cc1	-1%	?	-20
O=C(NCc1ccc(Cl)cc1)c1ccc(Cl)cc1[N+](=O)[O-]	16µM*	6%	-9
O=C(NCC1CCCCC1)C1CCCN(C(=O)NC2CCCCC2)C1 (stereo not drawn)	-21%	-3%	-18
COc1ccc(/C=C2/CCOC2=O)cc1	2%	2%	23
O=C(CNC(=O)c1ccc(Cl)cc1)NCC(F)(F)F	-4%	6%	-7
O=C(/C=C/c1ccc(Cl)cc1)N(Cc1ccccc1)C1CCS(=O)(=O)C1 (stereo not drawn)	-18%	13µM*	12
O=c1c2ccccc2sn1-c1nccs1	nt	13µM*	nt
CC1(C)CC(=O)C(C=Nc2cc(C(=O)c3ccccc3)ccc2N)=C(O)C1	nt	11µM*	nt
COc1cccc(NC(=O)c2ccc(-n3cccn3)nc2)c1	?	-4%	?
O=C(NCc1nc2ccccc2[nH]1)c1cccc(S(=O)(=O)N2CCCC2)c1	-3%	6%	5
CN1CCN(c2ccc(C(=O)c3ccccc3)cc2[N+](=O)[O-])CC1	-8%	0%	29
CC(Sc1n[nH]c(N)n1)C(=O)C12CC3CC(CC(C3)C1)C2 (stereo not drawn)	-15%	?	31
Cn1c(NCc2ccccc2)nc2c1c(=O)n(Cc1ccccc1)c(=O)n2C	-27%	?	?
O=C(CC1S/C(=N\S(=O)(=O)c2ccccc2)N(c2ccccc2)C1=O)Nc1ccc(F)cc1 (stereo not drawn)	-9%	25µM*	54
COc1cc2c(cc1NC(=O)COc1ccccc1OC)oc1ccccc12	?	?	39
O=C(COC(=O)Cc1ccccc1F)Nc1ccc(Cl)cn1	nt	13µM*	nt
CCCOc1ccc([C@@H]2C3CN(C(=O)OCC)CC=C3C(C#N)=C(N)C2(C#N)C#N)cc1OC (stereo partly drawn)	-9%	-15%	-81*
COc1ccc(CCNc2cc(N3CCN(C(=O)c4ccc(C)cc4)CC3)ccc2[N+](=O)[O-])cc1OC	-13%	8.9µM*	-21
SMILES	HPGD block	ALDH1A1 block	PNC assembly inh
C(=N\c1nccs1)/c1cccnc1	?	0%	-11
CC(C)C(NC(=O)CN(c1cccc(F)c1)S(C)(=O)=O)C(C)C	-2%	35µM*	16
CCNc1ccc(S(=O)(=O)N(C)C)cc1NCC(=O)Nc1ccc(F)c(Cl)c1	-9%	25µM*	?
CCC1C2CN(C(C)=O)CC=C2C(C#N)=C(N)C1(C#N)C#N (stereo not drawn)	-7%	?	-21
Cc1ccc(C(=O)N2CCCC(c3nc4c(nnn4Cc4ccccc4)c(=O)[nH]3)C2)cc1 (stereo not drawn)	3.5µM*	?	?
Cc1cccc2cc(C#N)c(NCCNS(=O)(=O)c3ccc4c(c3)OCCO4)nc12	nt	?	3
O=C(CSC1CC(=O)N(CCc2ccccc2)C1=O)Nc1ccc(Br)cc1 (stereo not drawn)	0%	-7%	23
CCCCOc1ccc(C(=O)C(CN2CCOCC2)c2ccccc2)cc1 (stereo not drawn)	-3%	4%	?
C=CCn1c(C)cc(C(=O)COc2ccc(S(=O)(=O)N3CCCC3)cc2[N+](=O)[O-])c1C	-11%	5µM*	25
Cc1cc(C)c(S(=O)(=O)N(C)CC(N)=O)c(C)c1	-15%	11%	-85*
COc1ccc(-n2ccnc2SCC(=O)Nc2ccc(OC)cc2OC)cc1	-3%	11%	45
CCOc1cc2c(cc1/C=C1/NC(=O)N(CC(=O)OC)C1=O)OCO2	nt	11µM*	nt
COc1ccc(CCN2C(=O)CC(N3CCOCC3)C2=O)cc1OC (stereo not drawn)	-13%	?	-10
O=c1oc2cc(O)ccc2c2oc3cc(O)ccc3c12	?	?	76
COCc1cc(CN2CCN(Cc3ccsc3)C(CCO)C2)ccc1OC (stereo not drawn)	nt	2%	nt
COc1ccc([C@H](O)c2ccccn2)cc1	-2%	3%[13.5 µM]	nt
O=C(N/C(=C/C=C\c1ccccc1)C(=O)N1CCOCC1)c1ccc(Br)cc1	nt	-8%	nt
CC(=O)Nc1sc2c(c1CN1CCN(c3ccccn3)CC1)CCCC2	-16%	22µM*	30
O=C(N/N=C/c1ccc(O)cc1)c1csc2c1CCCC2	-23%	-11%	37
O=[N+]([O-])c1ccc(Sc2ccc(Cl)c(Cl)c2)nc1	-10%	5%	-15
Cc1onc(-c2c(F)cccc2Cl)c1C(=O)ONC(=O)c1ccccc1	nt	-18%	nt
COc1ccc(-c2csc3ncn(-c4cccc(C)c4)c(=O)c23)cc1OC	nt	4%	nt
CCc1cc(C(=O)OC)c(NC(=O)C2CC(=O)NN2Cc2ccccc2)s1 (stereo not drawn)	-11%	-1%	14
Cc1nc(SCC(=O)Nn2c(-c3ccccc3)nc3ccccc3c2=O)n[nH]1	-1%	-6%	?
Clc1ccc(-c2c[n+](Cc3ccc(Cl)c(Cl)c3)c3n2CCC3)cc1	6%	10%	29
SMILES	HPGD block	ALDH1A1 block	PNC assembly inh
CCN(CCCNC(=O)CCCOc1cc(=O)n(C)c2ccccc12)Cc1ccccc1	nt	-10%	nt
CCOC(=O)n1c(=O)n(Cc2c(Cl)cccc2Cl)c2ccccc21	-14%	1%	26
COc1cc(C)nc2nc(SCc3ccccc3)nn12	-21%	14µM*	16
Nc1nc(-c2ccc(Cl)cc2)nn1C(=O)c1ccco1	nt	-17%	nt
CCOc1cc(N2CCOCC2)c(OCC)cc1NC(=O)COC(=O)c1cccc2ccccc12	2%	?	-28
CCn1cc(C2=NOC(C(=O)Nc3cc(C)nn3-c3ccccc3)C2)c(C)n1 (stereo not drawn)	1%	17%	-29
O=C(NCCN1CCc2ccccc2C1)C1CCN(S(=O)(=O)N2CCCCC2)CC1	-8%	18µM*	5
CC[C@H](C)[C@@H](NC(=O)O[C@@H]1C(=O)c2cc(Br)ccc2O[C@H]1c1ccc2c(c1)OCO2)C(=O)OC	-5%	25µM*!	36
Cc1ccc2cc(CN(Cc3ccccc3)Cc3nnnn3C3CCCC3)c(=O)[nH]c2c1	-22%	10µM*	34
Cc1ccc(C(=O)CSC2=C(C#N)C(c3ccco3)C3=C(CC(C)(C)CC3=O)N2)cc1 (stereo not drawn)	-10%	13µM*	-4
O=c1[nH]c(=O)n([C@@H]2O[C@H](CO)[C@@H](O)[C@H]2O)cc1F	1%	-2%	nt
Cc1cc(C(F)F)n2ncc(C(=O)N3CCc4ccccc4C3)c2n1	22µM*	?	-22
CC1=CS(=O)(=O)CC1Sc1ncn[nH]1 (stereo not drawn)	-20%	-1%	-100*
C=CCNC(=O)c1ccc(-c2nc(-c3ccc(Cl)cc3Cl)cs2)cc1	4µM*	1%	-21
Cc1nn(C)c(=O)n1-c1ccccc1	nt	4%	nt
